{
  "source": "paper PMC8384837",
  "about": "“Expanding the binding specificity for RNA recognition by a PUF domain”",
  "assay_in_all_cases": "yeast three-hybrid, YBZ-1, SC-Leu-His + 0.5 mM 3-AT, 4 days",
  "details_in_all_cases": "tags: N-Gal4 AD-HA kept; label: inside an RPR1-promoter hybrid RNA with tandem MS2 sites; ssRNA",
  "key": {"[1]": {"molecular_target": "PUM1 PUF domain R4-AHP (Homo sapiens, UniProt Q14671 828-1176, N971A;Q975P)", "in_short": "(§1)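 Pumilio-1 PUF domain libraries, randomized at the three base-contacting residues of each repeat, were co-expressed with matching RNA elements from a centromeric plasmid in strain YBZ-1, which carries a LexA–MS2 coat fusion and a HIS3 reporter. Transformants grew for four days on SC-Leu (input) or on SC-Leu-His + 0.5 mM 3-AT (selection), and the repeat regions were PCR-amplified and Illumina-sequenced. The interaction score is the log change in variant frequency from input to selection. That logarithm is base 2, with a pseudocount of 1 where a variant was absent.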"}, "[2]": {"molecular_target": "PUM1 PUF domain R7-GGK (Homo sapiens, UniProt Q14671 828-1176, S1079G;N1080G;E1083K)", "in_short": "as §1"}, "[3]": {"molecular_target": "PUM1 PUF domain R4-QPS (Homo sapiens, UniProt Q14671 828-1176, N971Q;H972P;Q975S)", "in_short": "as §1"}, "[4]": {"molecular_target": "T1, PUM1 PUF domain R6-NRI (Homo sapiens, UniProt Q14671 828-1176, Y1044R;Q1047I)", "T1 sequence": "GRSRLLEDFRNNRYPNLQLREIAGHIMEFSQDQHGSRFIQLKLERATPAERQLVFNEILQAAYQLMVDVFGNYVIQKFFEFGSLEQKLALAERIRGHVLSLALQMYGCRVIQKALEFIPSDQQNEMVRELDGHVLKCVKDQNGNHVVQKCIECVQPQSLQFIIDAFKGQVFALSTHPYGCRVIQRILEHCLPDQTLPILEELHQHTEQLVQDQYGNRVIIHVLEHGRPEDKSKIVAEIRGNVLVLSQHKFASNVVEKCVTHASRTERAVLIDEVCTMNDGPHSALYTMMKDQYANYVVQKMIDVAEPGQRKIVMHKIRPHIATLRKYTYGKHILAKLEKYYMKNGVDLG", "in_short": "as §1"}, "[5]": {"molecular_target": "PUM1 PUF domain R3-SRP (Homo sapiens, UniProt Q14671 828-1176, C935S;Q939P)", "in_short": "as §1"}, "[6]": {"molecular_target": "T2, PUM1 PUF domain R6-HFS (Homo sapiens, UniProt Q14671 828-1176, N1043H;Y1044F;Q1047S)", "T2 sequence": "T1 sequence with N216H, R217F, I220S", "in_short": "as §1"}, "[7]": {"molecular_target": "PUM1 PUF domain R8-RFM (Homo sapiens, UniProt Q14671 828-1176, N1122R;Y1123F;Q1126M)", "in_short": "as §1"}, "[8]": {"molecular_target": "PUM1 PUF domain R8-LYR (Homo sapiens, UniProt Q14671 828-1176, N1122L;Q1126R)", "in_short": "as §1"}, "[9]": {"molecular_target": "PUM1 PUF domain R3-GRH (Homo sapiens, UniProt Q14671 828-1176, C935G;Q939H)", "in_short": "as §1"}, "[10]": {"molecular_target": "PUM1 PUF domain R3-RAV (Homo sapiens, UniProt Q14671 828-1176, C935R;R936A;Q939V)", "in_short": "as §1"}, "[11]": {"molecular_target": "PUM1 PUF domain R3-RQR (Homo sapiens, UniProt Q14671 828-1176, C935R;R936Q;Q939R)", "in_short": "as §1"}, "[12]": {"molecular_target": "PUM1 PUF domain R5-HLY (Homo sapiens, UniProt Q14671 828-1176, C1007H;R1008L;Q1011Y)", "in_short": "as §1"}, "[13]": {"molecular_target": "PUM1 PUF domain R1-KIM (Homo sapiens, UniProt Q14671 828-1176, S863K;R864I;Q867M)", "in_short": "as §1"}, "[14]": {"molecular_target": "PUM1 PUF domain R1-NWV (Homo sapiens, UniProt Q14671 828-1176, S863N;R864W;Q867V)", "in_short": "as §1"}, "[15]": {"molecular_target": "PUM1 PUF domain R2-IVF (Homo sapiens, UniProt Q14671 828-1176, N899I;Y900V;Q903F)", "in_short": "as §1"}, "[16]": {"molecular_target": "PUM1 PUF domain R5-QNR (Homo sapiens, UniProt Q14671 828-1176, C1007Q;R1008N;Q1011R)", "in_short": "as §1"}, "[17]": {"molecular_target": "PUM1 PUF domain R4-EWD (Homo sapiens, UniProt Q14671 828-1176, N971E;H972W;Q975D)", "in_short": "as §1"}},
  "note": "Numbering of substitutions follows the chain as printed.",
  "data": [
    {"sequence": "GGCUAGAACUAGUGGAUCCCCCGGCGCCCGGCGGCUCGAGCCCGGGUAAGUGUACAUAGUCUGCAUGCCGCCGGGCGCCAUGCCUGCAGGUCGACUCUAGAAAACAUG", "values": [
      {"measurement": "binding signal", "setting": "[1]", "result": "4.93 log2 enrichment (interaction score)"}
    ]},
    {"sequence": "GGCUAGAACUAGUGGAUCCCCCGGCGCCCGGCGGCUCGAGCCCGGGUAAGUUUAAAUAGUCUGCAUGCCGCCGGGCGCCAUGCCUGCAGGUCGACUCUAGAAAACAUG", "values": [
      {"measurement": "binding signal", "setting": "[2]", "result": "3.4 log2 enrichment (interaction score)"}
    ]},
    {"sequence": "GGCUAGAACUAGUGGAUCCCCCGGCGCCCGGCGGCUCGAGCCCGGGUAAGUGUAAAUAGUCUGCAUGCCGCCGGGCGCCAUGCCUGCAGGUCGACUCUAGAAAACAUG", "values": [
      {"measurement": "binding signal", "setting": "[3]", "result": "1.44 log2 enrichment (interaction score)"},
      {"measurement": "binding signal", "setting": "[4]", "result": "4.34 log2 enrichment (interaction score)"},
      {"measurement": "binding signal", "setting": "[5]", "result": "5.42 log2 enrichment (interaction score)"},
      {"measurement": "binding signal", "setting": "[6]", "result": "4.79 log2 enrichment (interaction score)"},
      {"measurement": "binding signal", "setting": "[7]", "result": "4.37 log2 enrichment (interaction score)"},
      {"measurement": "binding signal", "setting": "[8]", "result": "4.3 log2 enrichment (interaction score)"},
      {"measurement": "binding signal", "setting": "[9]", "result": "4.23 log2 enrichment (interaction score)"}
    ]},
    {"sequence": "GGCUAGAACUAGUGGAUCCCCCGGCGCCCGGCGGCUCGAGCCCGGGUAAGUGUAUAUAGUCUGCAUGCCGCCGGGCGCCAUGCCUGCAGGUCGACUCUAGAAAACAUG", "values": [
      {"measurement": "binding signal", "setting": "[3]", "result": "3.86 log2 enrichment (interaction score)"}
    ]},
    {"sequence": "GGCUAGAACUAGUGGAUCCCCCGGCGCCCGGCGGCUCGAGCCCGGGUAAGUGUAAUUAGUCUGCAUGCCGCCGGGCGCCAUGCCUGCAGGUCGACUCUAGAAAACAUG", "values": [
      {"measurement": "binding signal", "setting": "[10]", "result": "3.5 log2 enrichment (interaction score)"},
      {"measurement": "binding signal", "setting": "[11]", "result": "3.88 log2 enrichment (interaction score)"},
      {"measurement": "binding signal", "setting": "[5]", "result": "1.56 log2 enrichment (interaction score)"}
    ]},
    {"sequence": "GGCUAGAACUAGUGGAUCCCCCGGCGCCCGGCGGCUCGAGCCCGGGUAAGUGUCAAUAGUCUGCAUGCCGCCGGGCGCCAUGCCUGCAGGUCGACUCUAGAAAACAUG", "values": [
      {"measurement": "binding signal", "setting": "[12]", "result": "3.47 log2 enrichment (interaction score)"}
    ]},
    {"sequence": "GGCUAGAACUAGUGGAUCCCCCGGCGCCCGGCGGCUCGAGCCCGGGUAAGUGAAAAUAGUCUGCAUGCCGCCGGGCGCCAUGCCUGCAGGUCGACUCUAGAAAACAUG", "values": [
      {"measurement": "binding signal", "setting": "[4]", "result": "2.1 log2 enrichment (interaction score)"}
    ]},
    {"sequence": "GGCUAGAACUAGUGGAUCCCCCGGCGCCCGGCGGCUCGAGCCCGGGUAAGUGUAAAUUGUCUGCAUGCCGCCGGGCGCCAUGCCUGCAGGUCGACUCUAGAAAACAUG", "values": [
      {"measurement": "binding signal", "setting": "[13]", "result": "3.49 log2 enrichment (interaction score)"},
      {"measurement": "binding signal", "setting": "[14]", "result": "4.33 log2 enrichment (interaction score)"}
    ]},
    {"sequence": "GGCUAGAACUAGUGGAUCCCCCGGCGCCCGGCGGCUCGAGCCCGGGUAAGUGUAAAGAGUCUGCAUGCCGCCGGGCGCCAUGCCUGCAGGUCGACUCUAGAAAACAUG", "values": [
      {"measurement": "binding signal", "setting": "[15]", "result": "4.01 log2 enrichment (interaction score)"}
    ]},
    {"sequence": "GGCUAGAACUAGUGGAUCCCCCGGCGCCCGGCGGCUCGAGCCCGGGUAAGUGUUAAUAGUCUGCAUGCCGCCGGGCGCCAUGCCUGCAGGUCGACUCUAGAAAACAUG", "values": [
      {"measurement": "binding signal", "setting": "[16]", "result": "2.93 log2 enrichment (interaction score)"}
    ]},
    {"sequence": "GGCUAGAACUAGUGGAUCCCCCGGCGCCCGGCGGCUCGAGCCCGGGUAAGUGUAGAUAGUCUGCAUGCCGCCGGGCGCCAUGCCUGCAGGUCGACUCUAGAAAACAUG", "values": [
      {"measurement": "binding signal", "setting": "[17]", "result": "4.33 log2 enrichment (interaction score)"}
    ]},
    {"sequence": "GGCUAGAACUAGUGGAUCCCCCGGCGCCCGGCGGCUCGAGCCCGGGUAAGCGUAAAUAGUCUGCAUGCCGCCGGGCGCCAUGCCUGCAGGUCGACUCUAGAAAACAUG", "values": [
      {"measurement": "binding signal", "setting": "[8]", "result": "5.06 log2 enrichment (interaction score)"}
    ]}
  ]
}
